Screens deposited in PubChem BioAssay by Fisher Drug Discovery Resource Center.
A selection: hits, their analogues and other compounds. The true share with any hit is near 0.3%.
mcGAS inh = inhibitors of mouse cGAS | Q8C6L5 | recombinant cGAS, Kinase-Glo ATP depletion luminescence | inhibition, % at 12.5 µM | hit rate 0.15% among 160,000 | AID 1259399;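 note: 0% = negative control wells and 100% = reference inhibitor with no enzyme activity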
NPYLR7 ag = activates Aedes aegypti NPYLR7 receptor; HEK293T NPYLR7/Galpha15, GCaMP6s calcium fluorescence; activation, % at 10 µM; hit rate 0.15% among 270,000; AID 1259423; in the data active = activation above about 40%;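 note: 0% = vehicle and 100% = reference agonist at the receptor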
hcGAS inh = human cGAS inhibition | recombinant h-cGAS, ATP depletion, Kinase-Glo luminescence | hit rate 0.081% among 290,000 | inhibition, % at 12.5 µM | AID 1259398;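 note: 0% = vehicle reaction and 100% = reaction without DNA for no activity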
Target sequence (Q8N884 whole entry, looked up): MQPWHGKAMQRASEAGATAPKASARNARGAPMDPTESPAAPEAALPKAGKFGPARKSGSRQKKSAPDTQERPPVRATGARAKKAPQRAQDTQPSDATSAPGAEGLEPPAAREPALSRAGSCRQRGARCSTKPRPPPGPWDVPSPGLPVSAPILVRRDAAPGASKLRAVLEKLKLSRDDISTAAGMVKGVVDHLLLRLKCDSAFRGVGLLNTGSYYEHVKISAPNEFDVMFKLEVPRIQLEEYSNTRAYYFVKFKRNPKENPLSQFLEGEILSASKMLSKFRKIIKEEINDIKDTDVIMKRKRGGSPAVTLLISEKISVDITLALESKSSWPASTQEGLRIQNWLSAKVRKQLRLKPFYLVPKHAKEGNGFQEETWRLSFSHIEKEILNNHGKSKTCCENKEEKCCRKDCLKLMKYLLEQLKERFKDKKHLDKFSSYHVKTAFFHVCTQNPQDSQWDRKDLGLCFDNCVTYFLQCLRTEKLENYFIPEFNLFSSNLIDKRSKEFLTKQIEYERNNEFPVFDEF
Numbers without * were called inactive; ! = repeats disagree. Cut-off read from the data, not from the text of the source, unless noted: active = inhibition above about 40%; inactive = the rest.

How did CSc1nnc2c(n1)OC(c1ccc(Br)cc1)Nc1ccccc1-2 (stereo unspecified) do in these assays?
mcGAS inh: 5; NPYLR7 ag: 2; hcGAS inh: -10

Results for Cc1ccc(CNC(=O)NC(c2ccc3c(c2)OCCCO3)C(C)C)cc1F (stereo unspecified) ?
mcGAS inh: -9; NPYLR7 ag: 47*; hcGAS inh: -13

What do the screens show for `C=CCNC(=O)C/C(C)=N/NC(=O)c1cccc(C)c1`?
NPYLR7 ag: -1; hcGAS inh: 4

What do the screens show for `C=c1c(C#N)c2[nH]c(N)c(C#N)c(C)c-2/c1=C\c1ccc(O)cc1`?
mcGAS inh: 71*; NPYLR7 ag: 21; hcGAS inh: 11

How did CCN(CC)CCCC(C)NC(=O)c1cc(-c2ccc(OC)cc2)nc2cc(-c3ccc(Cl)cc3)nn12 (stereo unspecified) do in these assays?
mcGAS inh: -3; NPYLR7 ag: 6; hcGAS inh: -3

Results for O=C(CCn1c(Cc2c(Cl)cccc2Cl)nc2ccccc21)NCCN1CCCC1 ?
mcGAS inh: 0; hcGAS inh: 46*

How did Oc1oc(-c2ccccc2Br)nc1C=Nc1ccccc1 do in these assays?
NPYLR7 ag: 65*; hcGAS inh: 15

Results for Cc1ccc(CN(Cc2ccc(F)cc2)CC(O)Cc2ccccc2)c(C)c1 (stereo unspecified) ?
mcGAS inh: -5; NPYLR7 ag: 30; hcGAS inh: -4

How did Nc1ccccc1-c1nc(-c2ccccc2)nc2ccccc12 do in these assays?
mcGAS inh: -7; NPYLR7 ag: -7; hcGAS inh: -2

What do the screens show for `O=C(O)c1ccccc1OP(=O)(O)O`?
mcGAS inh: 61*; NPYLR7 ag: -10; hcGAS inh: 5

How did CCOC(=O)C1CCN(C(=O)C(C)n2ccsc2=NC(=O)c2cccc(C(F)(F)F)c2)CC1 (stereo unspecified) do in these assays?
NPYLR7 ag: -8; hcGAS inh: 3

What do the screens show for `O=c1c(-c2cc(O)c(O)c(O)c2)coc2cc(O)c(O)c(O)c12`?
mcGAS inh: 82*; hcGAS inh: 71*

Results for CCOc1ccc2nc(SCC(=O)Nc3ccccc3C#N)sc2c1 ?
mcGAS inh: -5; NPYLR7 ag: -4; hcGAS inh: -8

How did COc1cc(/C=C2\Oc3c(ccc4c3CN(CC3CCCO3)CO4)C2=O)cc(OC)c1OC (stereo unspecified) do in these assays?
mcGAS inh: 2; NPYLR7 ag: 74*; hcGAS inh: 2

Results for CS(=O)(=O)c1cccc(C(=O)N(CCCN2CCOCC2)c2nc3ccccc3s2)c1 ?
mcGAS inh: -3; NPYLR7 ag: -4; hcGAS inh: -4

What do the screens show for `O=C(Nc1nnc(SCc2cc(F)cc(F)c2)s1)C1CC1`?
mcGAS inh: 2; NPYLR7 ag: -3; hcGAS inh: 2

How did Clc1ccc(-c2ccc(CNC3CCCc4c3cnn4-c3ccccn3)o2)cc1 (stereo unspecified) do in these assays?
NPYLR7 ag: 3; hcGAS inh: -8

How did c1cnc(-c2cc(NC3CCNCC3)nc3[nH]ccc23)nc1 do in these assays?
mcGAS inh: -3; NPYLR7 ag: 30; hcGAS inh: 46*

How did O=C1C2C3C=CC(CC3)C2C(=O)N1/N=C\c1cc([N+](=O)[O-])c(O)cc1O (stereo unspecified) do in these assays?
mcGAS inh: 66*; NPYLR7 ag: -10; hcGAS inh: 0

How did CC(C)c1nc(CNc2cccc(OCc3cccc(C#N)c3)c2)no1 do in these assays?
NPYLR7 ag: -9; hcGAS inh: 0

What do the screens show for `COc1ccc(-c2csc(NC(=O)CN3CC(C)CC(C)C3)n2)c(OC)c1` (stereo unspecified)?
NPYLR7 ag: 10; hcGAS inh: -7

How did CN(C)S(=O)(=O)c1ccc(C(=O)Nc2ccc3c(c2)C(=O)c2ccccc2C3=O)cc1 do in these assays?
mcGAS inh: 105*; NPYLR7 ag: 20; hcGAS inh: -2

What do the screens show for `CCCC(C(=O)O)N1C(=O)/C(=C/c2ccc(O)cc2)SC1=S` (stereo unspecified)?
mcGAS inh: -4; NPYLR7 ag: 79*; hcGAS inh: -4

How did COCCCNCc1nc2sc3c(c2c(=O)[nH]1)CCN(Cc1ccccc1)C3 do in these assays?
mcGAS inh: 3; NPYLR7 ag: -4; hcGAS inh: 4

How did CCOC(=O)c1c(-c2ccc(C)cc2)csc1N=Cc1nc(-c2ccccc2)oc1O do in these assays?
mcGAS inh: -7; NPYLR7 ag: 3; hcGAS inh: -7

What do the screens show for `O=C(NCc1ccccc1)c1cnn2c1NC(c1ccco1)CC2C(F)(F)F` (stereo unspecified)?
mcGAS inh: -5; NPYLR7 ag: -3; hcGAS inh: -4

What do the screens show for `CC(NCCC(c1ccccc1)c1ccccc1)c1ccccc1` (stereo unspecified)?
mcGAS inh: -5; NPYLR7 ag: 59*!; hcGAS inh: -4

Results for O=C(Nc1ccc(F)cc1)C1CCN(c2nc(Cc3ccccc3)ns2)CC1 ?
mcGAS inh: -5; NPYLR7 ag: 12; hcGAS inh: -7

Results for Cc1cccc2ncc(C(=O)N3CCC4(CCNC(=O)CC4)CC3)c(=O)n12 ?
NPYLR7 ag: 13; hcGAS inh: -2

What do the screens show for `Cc1cccc(-c2noc(N3CCOCC3)c2CN(CCN(C)C)C(=O)c2ccco2)c1`?
mcGAS inh: -6; NPYLR7 ag: 7; hcGAS inh: -8
